Screening results (PubChem)
TLR4-MyD88 BLA – TLR4-MyD88 interaction inhibition in cells. hit rate 0.18% among 200,000. inhibition, % at 8.4 µM. O00206+Q99836. AID 861. HeLa CL3-4 TLR4/MyD88 BLA complementation, FRET ratio; in the data active means inhibition above about 25%
Beta2AR agonist – human beta-2 adrenergic receptor agonism by FAP | P07550 | Am2.2-beta2AR cells, FAP receptor internalization, flow cytometry | response, % (test concentration not listed) | hit rate 0.43% among 340,000 | AID 504454;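 active means response above a set limit, near 3 SD of response in nonfluorescent compounds, cut at about 42% in these data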
TLR9-MyD88 block – blocks human TLR9 binding to MyD88 | Q9NR96+Q99836 | CHO BLA complementation TLR9-MyD88, CCF4 FRET ratio | inhibition, % at 4.98 µM | hit rate 0.21% among 340,000;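 active means inhibition above the mean over all tested compounds plus 3 SD, cut at about 21% in these data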
NTR1 ag – NTR1 (human) agonism. NTR1-U2OS beta-arrestin-GFP spot imaging, agonist mode. activation, % at 20 µM. hit rate 0.17% among 330,000. AID 493036;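 active means activation at or above 40% of the spot to cytoplasm intensity ratio, with at least 20 cells analyzed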
Target sequence (P30989 whole entry, looked up): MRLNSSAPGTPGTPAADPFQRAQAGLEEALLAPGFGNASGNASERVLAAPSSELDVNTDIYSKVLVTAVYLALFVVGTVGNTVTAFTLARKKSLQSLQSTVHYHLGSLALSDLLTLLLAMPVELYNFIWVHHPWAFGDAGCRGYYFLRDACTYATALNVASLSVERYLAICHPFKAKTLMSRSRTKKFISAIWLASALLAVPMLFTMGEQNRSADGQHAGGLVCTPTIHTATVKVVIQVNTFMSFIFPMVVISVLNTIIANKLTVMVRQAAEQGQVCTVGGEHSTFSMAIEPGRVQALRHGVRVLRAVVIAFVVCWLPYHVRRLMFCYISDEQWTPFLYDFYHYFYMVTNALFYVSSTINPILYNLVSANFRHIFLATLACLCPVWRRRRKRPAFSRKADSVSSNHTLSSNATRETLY
ABHD5-PLIN5 inh – inhibitors of human ABHD5-perilipin-5 interaction | Q00G26+Q8WTS1 | Split G. princeps luciferase complementation, luminescence, 4 h | inhibition, % at 4 µM | hit rate 0.78% among 360,000 | AID 602281;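 active means inhibition above the mean inhibition across every tested compound plus 3 SD, cut at about 22% in these data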
NOD2 RIPK2 PPI – blocks binding of human NOD2 to RIPK2. inhibition, % at 4.98 µM. O43353. CHO BLA complementation NOD2-RIPK2, CCF4 ratio. AID 624267. hit rate 0.38% among 360,000; in the data active means inhibition above about 21%
NTR1 ag confirm – confirmation of agonists of human NTR1. NTR1-U2OS beta-arrestin-GFP translocation imaging. activation, % at 20 µM. hit rate 38% among 480. shares compounds with NTR1 ag;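 active means mean activation at 20 µM of at least 40%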
Beta2AR ag CP1 – agonists of human beta-2 adrenergic receptor; shares compounds with Beta2AR agonist; hit rate 25% among 1,100; Am2.2-beta2AR cells, FAP surface receptor, flow cytometry; stronger effect = lower value; percent response (surface receptor), % at 10 µM;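 active means surface receptor percent response at or below 58%, roughly 3 SD from nonfluorescent compounds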
FAP fluor counter – counter-screen for beta-2AR agonists: fluorescence in Am2.2 cells; shares compounds with Beta2AR agonist; FAP fluorogen flow cytometry, fluorescence counterscreen; stronger effect = lower value; calls only at 10 µM; 1,100 tested, under 10 active;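 active means percent response below a set limit in fluorescence channel 1 and below 50% in channel 8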
ABHD5 PLIN5 conf – confirmation of human ABHD5-PLIN5 interaction inhibitors; hit rate 67% among 2,200; shares compounds with ABHD5-PLIN5 inh; biochemical ABHD5-PLIN5 interaction, luminescence; inhibition, % at 4 µM; in the data active means inhibition above about 23%
HNF4 counter – counter-screen for ABHD5-PLIN5 inhibitors: HNF4 split-luciferase; shares compounds with ABHD5-PLIN5 inh; HNF4 dimerization, luminescence, biochemical; inhibition, % at 4 µM; hit rate 77% among 2,200; AID 651674;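 active means mean inhibition across replicate wells exceeding the computed hit threshold, cut at about 13% in these data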;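 further: light from luciferase halves that rejoin when HNF4 fusion proteins dimerize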
Of the large screens only hits and unclear results are named; the others gave an inactive call (follow-up assays come after a bar, where shown). Only some compounds are listed: those with a hit (about 1.5% of all), similar ones and a draw of the others.

CCCCCc1cc(=O)oc2c(C(CCN3CCCCC3)c3ccc(OC)cc3)c(OC)cc(OC)c12 (centres undefined)	NTR1 ag 48, ABHD5-PLIN5 inh 26 (no result: TLR4-MyD88 BLA) | NTR1 ag confirm 61 | ABHD5 PLIN5 conf inactive | HNF4 counter inactive
O=C(/C=C/c1cccc(Cl)c1)c1nc2ccccc2[nH]1	NTR1 ag 42, ABHD5-PLIN5 inh 61 | NTR1 ag confirm 72 | ABHD5 PLIN5 conf 98 | HNF4 counter 99
Cc1cccc(C(=O)Oc2ccc(/C=N/NC(=O)c3ccc(O)cc3)cc2)c1	NTR1 ag 53 (no result: TLR4-MyD88 BLA) | NTR1 ag confirm inactive
COc1ccc(C(=O)n2nc(-c3ccco3)nc2N)cc1	NTR1 ag 52 | NTR1 ag confirm inactive
COc1ccc(-c2ccc(N3C(c4ccsc4)=Cc4ccc(F)cc4C3c3c[nH]c4ccccc34)cc2)cc1 (centres undefined)	none (no result: TLR4-MyD88 BLA, Beta2AR agonist, TLR9-MyD88 block, NTR1 ag)
O=C(/C=C/c1cccc(OCc2ccccc2)c1)c1cccnc1	NTR1 ag 54, ABHD5-PLIN5 inh 36 | NTR1 ag confirm inactive | ABHD5 PLIN5 conf 61 | HNF4 counter 70
C=CC1CN2CCC1CC2C(O)c1ccnc2ccc(OC)cc12 (centres undefined)	none (no result: TLR4-MyD88 BLA, NTR1 ag)
NC(=S)N/N=C/c1ccccc1OCCSc1ccc(Cl)cc1	NTR1 ag 43 | NTR1 ag confirm inactive
COc1ccc(-c2n(CC(=O)OC3CC(C)CCC3C(C)C)c3ccccc3[n+]2C)cc1 (centres undefined)	none (no result: NTR1 ag)
Oc1ccc(-c2cc(-c3ccc(O)cc3)nc(-c3ccccc3)n2)cc1	NTR1 ag 52 (no result: TLR4-MyD88 BLA) | NTR1 ag confirm 57
COc1ccc(NC(=O)c2cccc(N3C(=O)c4cccc([N+](=O)[O-])c4C3=O)c2)cc1	none (no result: TLR4-MyD88 BLA) | Beta2AR ag CP1 inactive | FAP fluor counter inactive
COC(=O)c1cc(=O)n(Cc2cccs2)c(=Nc2ccc(F)cc2)s1	NTR1 ag 42, ABHD5-PLIN5 inh 45 | NTR1 ag confirm inactive | ABHD5 PLIN5 conf 65 | HNF4 counter 44
O=C(Cc1ccccc1)N/N=C/c1ccc(-c2ccc([N+](=O)[O-])cc2)o1	none
Cn1c(NCCN2CCCC2)nc2cc(-c3cccc(C(F)(F)F)c3)sc2c1=O	none (no result: TLR4-MyD88 BLA, Beta2AR agonist, TLR9-MyD88 block, NTR1 ag)
O=S(=O)(NCC(Nc1ccccc1)c1ccccc1)c1ccc(Cl)cc1 (centres undefined)	NTR1 ag 44 | NTR1 ag confirm inactive
COC(=O)c1cc(=O)n(-c2ccc(F)cc2)c(=Nc2ccc(F)cc2)s1	NTR1 ag 50, ABHD5-PLIN5 inh 40 | NTR1 ag confirm 52 | ABHD5 PLIN5 conf 71 | HNF4 counter 49
CC(C)C(=O)N1CCN(c2ccc(NC(=O)c3ccc([N+](=O)[O-])o3)cc2)CC1	none
O=C(/C(=C/c1ccc(Cl)cc1)c1nc2ccccc2[nH]1)c1cccs1	Beta2AR agonist 62, NTR1 ag 54, ABHD5-PLIN5 inh 58 | NTR1 ag confirm 62 | ABHD5 PLIN5 conf 101 | HNF4 counter 94
O=C(/C=C/c1cccnc1)c1ccc(F)c(F)c1	NTR1 ag 61, ABHD5-PLIN5 inh 71 (no result: TLR4-MyD88 BLA) | NTR1 ag confirm 69 | ABHD5 PLIN5 conf 97 | HNF4 counter 95
CCCCCCCCCn1c2c(c(=N)c3c1CCC3)CCCC2	Beta2AR agonist 80, NTR1 ag 72, NOD2 RIPK2 PPI 24 (no result: TLR9-MyD88 block) | NTR1 ag confirm 79 | Beta2AR ag CP1 inactive | FAP fluor counter inactive
CCOC(=O)/C(=C\c1cccc(O)c1)c1nc2sc(C)c(C)c2c(=O)[nH]1	NTR1 ag 43, ABHD5-PLIN5 inh 53 | NTR1 ag confirm 51 | ABHD5 PLIN5 conf 85 | HNF4 counter 80
